We go through 27 compounds from PubChem BioAssay (Tox21).

A short description of test [1]: qHTS assay to identify small molecule agonists of the peroxisome proliferator-activated receptor delta (PPARd) signaling pathway - cell viability counter screen (AID 743211). Further: nearly all actives have a fitted effect of over 55% in size. Further: potency means the concentration at half of the fitted maximal effect. In a few lines:
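Read-out: CellTiter-Glo luminescence, 30 min RT, measured in the same wells as the beta-lactamase reporter. Cells: GeneBLAzer PPAR delta UAS-bla HEK293H, 3000 cells/well, compound exposure 17 h at 37C.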
For orientation: Quantitative high-throughput screening tests each substance at several concentrations.

In test [2] the target is Peroxisome proliferator-activated receptor delta (Homo sapiens) (UniProt Q03181). Briefly: qHTS assay to identify small molecule agonists of the peroxisome proliferator-activated receptor delta (PPARd) signaling pathway (AID 743212; calls by dose curve; further: potency means the concentration at half of the fitted maximal effect). The method, boiled down:
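HEK293H PPARd-bla cells; 5 h preincubation 37 C/5% CO2; compound (DMSO) 37 C; LiveBLAzer B/G FRET substrate 2 h RT; fluorescence intensity.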

The nature of test [3]: qHTS assay to identify small molecule antagonists of the peroxisome proliferator-activated receptor delta (PPARd) signaling pathway - cell viability counter screen (AID 743213). Further: nearly all actives have a fitted effect of over 50% in size. In a few lines:
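PPARd-bla HEK293H cells were treated with compounds plus agonist L165041 (300 nM final) for 17 h at 37 C. Viability was then read in the same wells by CellTiter-Glo luminescence after 30 min at room temperature.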

Test [4] addresses Peroxisome proliferator-activated receptor delta (Homo sapiens) (UniProt Q03181). Briefly: qHTS assay to identify small molecule antagonists of the peroxisome proliferator-activated receptor delta (PPARd) signaling pathway (AID 743215; active means well fitted inhibition curve with a large enough effect in the signal ratio in the repeat runs, not every such curve was filed as active; the % refers to the signal ratio;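 further: cells stimulated with agonist L165041 at 300 nM final during compound exposure; series mostly up to about 62 µM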). In a few lines: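 Antagonist-mode beta-lactamase reporter screen: HEK293H cells with UAS-bla under PPARd control, stimulated by 300 nM L165041 (final) alongside test compound for 17 h at 37 C, then FRET fluorescence after 2 h substrate incubation.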

In test [5] the target is Bile acid receptor (Homo sapiens) (UniProt Q96RI1). The test can be described thus: qHTS assay to identify small molecule antagonists of the farnesoid-X-receptor (FXR) signaling pathway (AID 743217; active means well fitted inhibition curve with a large enough effect in the signal ratio in the repeat runs, not every such curve was filed as active; the % refers to the signal ratio). In a few lines:
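Beta-lactamase reporter under UAS control in HEK 293T cells; compound exposure 16 h at 37 °C in the presence of chenodeoxycholic acid (50 uM final); signal from B/G FRET substrate after 2 h at room temperature.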

Test [6] in a line: qHTS assay to identify small molecule agonists of the farnesoid-X-receptor (FXR) signaling pathway - cell viability counter screen (AID 743218). Further: nearly all actives have a fitted effect of over 45% in size. In a few lines: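 In GeneBLAzer FXR-UAS-bla HEK 293T cells, compounds act for 16 h at 37 C. Cell viability is then scored in the reporter wells by CellTiter-Glo, 30 min at RT, luminescence.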
The target in test [7] is Bile acid receptor (Homo sapiens) (UniProt Q96RI1). Briefly: qHTS assay to identify small molecule agonists of the farnesoid-X-receptor (FXR) signaling pathway (AID 743220; active means well fitted activation curve with a large enough effect in the signal ratio in the repeat runs, not every such curve was filed as active; the % refers to the signal ratio). The method, boiled down:
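Beta-lactamase reporter under UAS control in GeneBLAzer FXR HEK 293T cells (5000/well) measured with LiveBLAzer FRET substrate after 2 h at room temperature. Compound exposure lasted 16 h at 37C.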

Test [8] in a line: qHTS assay to identify small molecule antagonists of the farnesoid-X-receptor (FXR) signaling pathway - cell viability counter screen (AID 743221; active means well fitted cell-killing curve with a large enough effect in the repeat runs, not every such curve was filed as active; further: nearly all actives have a fitted effect of over 50% in size). The method, boiled down: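 HEK 293T FXR-bla cells, 5 h pre-incubation; compound + CDCA 50 uM final, 16 h, 37 C; beta-lactamase FRET read first, then CellTiter-Glo luminescence, 30 min RT.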
In test [9] the target is Vitamin D3 receptor (Homo sapiens) (UniProt P11473). Briefly: qHTS assay to identify small molecule agonists of the vitamin D receptor (VDR) signaling pathway (AID 743222; calls by dose curve). The method, boiled down:
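Agonist activity measured in VDR-bla reporter cells. Exposure 16 h, 37C, 5% CO2; detection by B/G FRET substrate, 2 h RT.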

The target is the same in test [10]. Briefly: qHTS assay to identify small molecule antagonists of the vitamin D receptor (VDR) signaling pathway (AID 743223; active means well fitted inhibition curve with a large enough effect in the signal ratio in the repeat runs, not every such curve was filed as active; the % refers to the signal ratio). In a few lines:
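Beta-lactamase reporter read-out: FRET substrate fluorescence after 2 h at room temperature, following 16 h exposure of VDR-bla cells to test compound plus 3 nM (final) 1alpha,25-dihydroxyvitamin D3 agonist at 37C.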

Results filed as inconclusive are left out. A number with no mark means an inactive call. Activity calls are given as the source filed them. Unless noted, the call rests on the fitted dose curve; in most records, active means well fitted curve in the direction sought with a large enough effect in the repeat runs; inconclusive means weak or mixed curves; inactive means no such curve, though single readings can be large; an effect the other way counts as inactive or inconclusive.
On the % scale 0 is the no-effect control and ±100 the full control effect.

Sequence of Peroxisome proliferator-activated receptor delta (Homo sapiens) (Q03181 whole entry, looked up): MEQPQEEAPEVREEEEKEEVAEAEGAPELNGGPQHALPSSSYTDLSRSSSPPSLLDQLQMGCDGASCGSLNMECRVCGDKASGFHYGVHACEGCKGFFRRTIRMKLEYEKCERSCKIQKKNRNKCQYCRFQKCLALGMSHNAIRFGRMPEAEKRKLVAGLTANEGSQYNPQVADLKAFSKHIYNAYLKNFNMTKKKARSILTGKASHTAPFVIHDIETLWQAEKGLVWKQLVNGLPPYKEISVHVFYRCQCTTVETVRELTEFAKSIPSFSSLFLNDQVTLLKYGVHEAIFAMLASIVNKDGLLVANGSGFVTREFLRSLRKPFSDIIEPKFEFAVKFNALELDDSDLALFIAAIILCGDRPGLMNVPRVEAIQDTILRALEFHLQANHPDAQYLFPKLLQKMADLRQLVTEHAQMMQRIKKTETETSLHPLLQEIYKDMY
Sequence of Bile acid receptor (Homo sapiens) (Q96RI1 whole entry, looked up): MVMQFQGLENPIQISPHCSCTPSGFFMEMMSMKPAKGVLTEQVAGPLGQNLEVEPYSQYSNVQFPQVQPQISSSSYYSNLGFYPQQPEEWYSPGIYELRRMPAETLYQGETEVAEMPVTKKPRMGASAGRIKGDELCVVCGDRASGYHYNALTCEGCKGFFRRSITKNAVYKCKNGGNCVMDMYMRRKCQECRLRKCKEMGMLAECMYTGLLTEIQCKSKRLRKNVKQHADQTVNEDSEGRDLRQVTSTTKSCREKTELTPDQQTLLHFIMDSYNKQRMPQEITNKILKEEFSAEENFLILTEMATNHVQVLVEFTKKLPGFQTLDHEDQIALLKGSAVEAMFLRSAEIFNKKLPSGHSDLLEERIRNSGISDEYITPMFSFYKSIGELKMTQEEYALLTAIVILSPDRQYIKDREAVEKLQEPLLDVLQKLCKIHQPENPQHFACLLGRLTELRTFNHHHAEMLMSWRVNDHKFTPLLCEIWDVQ
Sequence of Vitamin D3 receptor (Homo sapiens) (P11473 whole entry, looked up): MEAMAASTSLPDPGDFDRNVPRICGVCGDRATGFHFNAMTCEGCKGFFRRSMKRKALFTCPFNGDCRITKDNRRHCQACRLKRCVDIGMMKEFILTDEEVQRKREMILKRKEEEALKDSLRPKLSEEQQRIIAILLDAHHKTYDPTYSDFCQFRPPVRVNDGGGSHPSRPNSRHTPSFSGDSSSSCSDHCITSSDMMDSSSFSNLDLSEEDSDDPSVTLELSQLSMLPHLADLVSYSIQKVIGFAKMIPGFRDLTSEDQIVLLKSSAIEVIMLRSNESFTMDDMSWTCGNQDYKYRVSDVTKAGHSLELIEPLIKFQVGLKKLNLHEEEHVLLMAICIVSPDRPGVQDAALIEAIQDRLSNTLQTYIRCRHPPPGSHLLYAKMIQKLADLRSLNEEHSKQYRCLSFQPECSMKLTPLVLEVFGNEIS

As to `C/C=C/C=C/CO`, the Potency entry in [1], in test [2], in test [3], in [4], in test [5] and in test [6] was “inactive” each time. For the same compound, the Potency result in test [7], in test [8] and in [9] was “inactive” each time. The result in test [10] was inactive.

For the compound `COc1cc(Cl)ccc1Oc1ccc(Cl)cc1Cl`, the Potency in test [1] was 47.6 µM (active). The Potency entry in test [2], in test [3], in [4], in [5], in test [6] and in test [7] was “inactive” throughout. Moreover, the Potency entry in test [8] and in test [9] was “inactive” throughout. The compound was called inactive in test [10].

As to `O=C(O)C(S)C(S)C(=O)O` (configuration not stated), the Potency entry in test [1], in test [2], in [3], in test [4], in [5] and in [6] was “inactive” in each case. For the same compound, the Potency result in test [7], in test [8] and in test [9] was “inactive” throughout. Further, the compound was classed as inactive in test [10].

Consider `C=CCOc1ccccc1OCC(O)CNC(C)C` (configuration not stated), for which the Potency result in test [1], in test [2], in test [3], in [4], in test [5] and in test [6] was “inactive” in each case. For the same compound, the Potency result in test [7], in test [8] and in test [9] was “inactive” in each case. Further, the call in test [10] was inactive.

Consider `O=C(O)CNCC(=O)O`, for which the results for the activity change, negative = cytotoxicity in test [1] and in test [8] were -8.65% [at 5.95 µM] and -4.51% [at 5.95 µM], respectively. Further, the activation in test [2] was 11.6% [at 5.95 µM]; in test [7], 1.91% [at 5.95 µM]; in test [9], 4.1% [at 6.01 µM]. Also, the values for the viability change, negative = cytotoxic in test [3] and in test [6] were -5.77% [at 6.26 µM] and -1.74% [at 5.95 µM], respectively. Also, the ratio activity, negative = inhibition in [4] is -0.396% [at 6.26 µM]. Further, the activity change, negative = inhibition in test [5] was -18.1% [at 5.95 µM].

`O=C1[C@H]2CCCC[C@H]2C(=O)N1CCCCN1CCN(c2nsc3ccccc23)CC1`: the Potency entry in test [1], in [2], in test [3], in [4], in test [5] and in test [6] was “inactive” each time. The Potency entry in [7] and in test [8] was “inactive” in each case.

As for `O=C(Cl)c1cc(C(=O)Cl)cc(C(=O)Cl)c1`, the Potency entry in [1], in test [2], in test [3], in test [4], in test [5] and in [6] was “inactive” each time. In addition, the Potency entry in test [7] and in [8] was “inactive” in each case.

For the compound `CCCCCCCCCCCc1ccccc1`, the Potency entry in test [1], in test [2], in test [3], in test [4], in test [5] and in test [6] was “inactive” each time. In addition, the Potency entry in test [7], in [8] and in test [9] was “inactive” each time. In [10], the compound was classed as inactive.

On to `CCCCC`, for which the Potency result in test [1], in test [2], in [3], in test [4], in test [5] and in test [6] was “inactive” throughout. For the same compound, the Potency result in test [7], in test [8] and in test [9] was “inactive” in each case. For the same compound, the call in [10] was inactive.

With `CCCCC(CC)COC(=O)CCCCCCCCC(=O)OCC(CC)CCCC` (configuration not stated), the Potency result in test [1], in test [2], in test [3], in test [4], in test [5] and in [6] was “inactive” throughout. Moreover, the Potency result in test [7], in test [8] and in test [9] was “inactive” each time. For the same compound, the outcome in test [10] was inactive.

For `C=CC(=O)OCCOCCOC(=O)C=C`, the Potency in [1] was 49.2 µM (active).

Regarding `O=C(O)c1ccc(S(=O)(=O)O)cc1C(=O)O`, the Potency entry in [1], in [2], in [3], in [4], in test [6] and in [8] was “inactive” in each case. Moreover, the Potency entry in test [9] is “inactive”.

For `CC(C)(O)c1ccc(CNC(=O)c2cccnc2Oc2ccc(F)cc2)cc1`, the Potency result in test [1], in [2], in test [3], in test [4], in test [6] and in test [8] was “inactive” throughout.

Consider `C=C(C)C(=O)OCCOCC`, for which the Potency result in [1], in [2], in test [3], in [4], in test [6] and in test [8] was “inactive” throughout.

For `CCOc1ccc(N)c([N+](=O)[O-])c1`, the Potency entry in test [1], in test [2], in test [3], in test [4], in test [6] and in test [8] was “inactive” in each case. The Potency entry in test [9] was “inactive”. In addition, the outcome in test [10] was inactive.

Turning to `CC(C)(COC(=O)c1ccccc1)COC(=O)c1ccccc1`, the Potency result in test [1], in test [2], in [3], in test [4], in test [6] and in test [8] was “inactive” each time. In test [9], the Potency result is “inactive”.

As for `COc1ccnc(CS(=O)c2nc3ccc(OC(F)F)cc3[nH]2)c1OC` (configuration not stated), the Potency entry in [1], in test [2], in [3], in test [4], in [6] and in [8] was “inactive” each time.

As for `CC(C)CC(=O)C1C(=O)c2ccccc2C1=O`, the Potency result in [1], in [2], in [3], in [4], in [6] and in test [7] was “inactive” throughout. Besides, the Potency result in test [8] is “inactive”.

For the compound `CN1CCN(C(c2ccccc2)c2ccccc2)CC1`, the Potency entry in test [1], in test [2], in test [3], in [4], in test [6] and in test [8] was “inactive” throughout. Moreover, in test [9], the Potency entry is “inactive”. In test [10], the result was inactive.

For `Brc1c2ccccc2c(Br)c2ccccc12`, the values for the activity change, negative = cytotoxicity in test [1] and in test [8] were 11.2% [at 5.95 µM] and -3.74% [at 5.95 µM], respectively. Further, the Potency in [2] is 1.98 µM (active). Besides, in test [3], the viability change, negative = cytotoxic is -15% [at 6.26 µM]. The ratio activity, negative = inhibition in test [4] was -10.9% [at 6.26 µM]. Besides, the activity change, negative = inhibition in [5] was 14.8% [at 5.95 µM].

For `CCOc1ccc(O)cc1`, the Potency entry in [1], in test [2], in test [3], in [4], in [6] and in [8] was “inactive” each time. The Potency entry in test [9] is “inactive”. Besides, in [10], the call was inactive.

On to `CC[N+]1(CC)CCC(=C(c2ccccc2)c2ccccc2)C1C` (configuration not stated), for which the Potency entry in [1], in [2], in test [3], in test [4], in test [6] and in test [8] was “inactive” in each case. In addition, the Potency result in test [9] is “inactive”. Besides, the compound was classed as inactive in test [10].

With `c1cc(CCCc2ccncc2)ccn1`, the Potency entry in test [1], in test [2], in [3], in test [4], in [6] and in [8] was “inactive” throughout. In addition, the Potency entry in test [9] was “inactive”. Besides, in test [10], the result was inactive.

`CN1Cc2cc(C(=O)N3CCC(C4CCNCC4)CC3)ccc2NC(CC(=O)O)C1=O` (configuration not stated): the Potency result in test [1], in [2], in test [3], in test [4], in test [6] and in [8] was “inactive” in each case.

With `O=C(OCCc1ccccc1)c1ccccc1`, the Potency entry in [1], in test [2], in [3], in test [4], in test [6] and in [8] was “inactive” in each case. Besides, the Potency entry in test [9] was “inactive”. Moreover, the call in [10] was inactive.

`O=CC1CC=CCC1` (configuration not stated): the Potency result in test [1], in test [2], in [3], in test [4], in [6] and in test [7] was “inactive” throughout. The Potency result in [8] and in test [9] was “inactive” throughout. Besides, the compound was classed as inactive in test [10].

Regarding `COC(C)(C)CCO`, the Potency entry in test [1], in [2], in test [3], in test [4], in test [6] and in test [8] was “inactive” in each case. Moreover, the Potency result in test [9] is “inactive”. In addition, the compound was classed as inactive in test [10].
